# The list is not random: actives were taken first. Their share in the collection is about 19%.
# DT40 TDP1 no CPT = qHTS for Inhibitors of human tyrosyl-DNA phosphodiesterase 1 (TDP1): qHTS in cells in absence of CPT; AID 686978, 2013; actives 15% (n = 420,000); Potency, µM (top dose mostly 46.2 µM), inactives show at the top dose activity change, negative = growth inhibition, hits mostly inhibitors; DT40 Tdp1-/- hTDP1 cells, no CPT, ATP luminescence, 48 h; note: potency is the fitted concentration of half-maximal effect; nearly all actives have a fitted effect of over 55% in size
#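 A cellular qHTS used chicken DT40 cells lacking endogenous Tdp1 but carrying stably transfected human TDP1. Compounds were applied without camptothecin, and cell growth kinetics were judged by ATP-dependent luminescence after ≥48 hr.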
# TDP1 cell CPT = DT40-hTDP1 cell growth loss with CPT. chicken DT40 Tdp1-/-;hTDP1 cells + 20 nM CPT, ATP luminescence, 48 h. Potency, µM (top dose mostly 46.2 µM), for inactives: at the highest dose activity change, negative = growth inhibition, most hits filed as inhibitors. actives 12% (n = 420,000); note: potency is the fitted concentration of half-maximal effect; nearly all actives have a fitted effect of over 55% in size
#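 Chicken DT40 Tdp1-/- cells stably complemented with human TDP1 were seeded at 400 cells/well in medium containing 20 nM camptothecin, exposed to pin-transferred compounds, and grown at 37 °C for at least 48 hr. Viability was read as ATP luminescence.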
# HT1080-NT tox = kills 2HG-producing HT-1080-NT fibrosarcoma cells; Potency, µM (titrated, usually from 46.1 µM), for inactives: top-dose activity, negative = less viability, hits mostly cytotoxic; actives 1.6% (n = 360,000); HT-1080-NT fibrosarcoma viability, CellTiter-Glo ATP luminescence, 48 h; AID 686970;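 note: NT is the 2HG producing partner of a matched IDH1 knockdown line; potency is the fitted concentration of half-maximal effect; 0% = DMSO-treated cells and -100% = media-only wells without cells; nearly all actives have a fitted effect of over 55% in size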
#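 A 48-hour cytotoxicity screen used HT-1080-NT cells plated 2 hours before compound delivery. ATP-based CellTiter-Glo luminescence measured viability, normalized to DMSO and no-cell controls.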
# IL1B secr inh = blocks inflammasome-driven IL-1 beta release | THP-1 LPS/ATP IL-1B secretion, AlphaLISA, 16 h; stronger effect = lower value | activity change, % at 57.5 µM | actives 4.7% (n = 360,000) | AID 743279; in the data active = activity change below about -50%; inconclusive = mostly about -30% to -49%
#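 Secreted IL-1B measured by AlphaLISA bead assay after 16 h compound exposure of THP-1 cells; compounds (final up to 57.5 uM) added 1 h before LPS (250 ng/mL) and ATP (1.25 mM) stimulation; lower signal means less secretion.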
# HT1080 IDH1KD tx = toxicity to HT-1080 IDH1 knockdown cells (counter line). Potency, µM (series often up to 46.1 µM), for the others: at the top dose activity, negative = toxicity, hits mostly cytotoxic. HT-1080 IDH1 knockdown viability, ATP luminescence, 48 h. actives 2% (n = 360,000);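 note: potency is the fitted concentration of half-maximal effect; 0% = DMSO wells and -100% = cell-free medium wells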
#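 IDH1KD HT-1080 cells, 750/well, RPMI + 5% FBS; compound pinned after 2 h settling; 48 h, 37 °C; CellTiter-Glo luminescence; % activity normalised to DMSO and no-cell wells; curves fitted, classed by r2 and efficacy.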
# Starred values were filed as active, the others as inactive; ? = inconclusive; . = no result shown; [ ] = another dose, or the depositor's remark. Unless noted, calls come from the whole dose curve; as a rule, active = well fitted curve in the direction sought with a large enough effect; inconclusive = small, poorly fitted or top-dose-only effect, or another doubt; inactive = no such curve, though single readings can be large; an effect the other way counts as inactive or inconclusive. Unless noted, % is set by controls: 0 for no effect and ±100 for the full control effect.
SMILES,DT40 TDP1 no CPT,TDP1 cell CPT,HT1080-NT tox,IL1B secr inh,HT1080 IDH1KD tx
Cc1ccc(-c2cnn(-c3ccccc3)c2N)cc1,10%,?,-22%,0,-22%
Cc1ccc(CCNC(=O)CN(c2cc(C)cc(C)c2)S(=O)(=O)c2c(C)noc2C)cc1,?,-22%,-4%,-1,0%
COc1ccccc1C(=O)NC(=S)Nc1cccc2cc(O)ccc12,-23%,?,?,-85*,?
Cc1ccc2nc3n(c(=O)c2c1)-c1ncccc1C(=O)NC3Cc1ccc(O)cc1 (configuration not stated),-28%,-2%,-7%,-8,-8%
O=C(C=Cc1cccc(Cl)c1)c1ccccc1,23µM*,15µM*,?,?,?
CCOC(=O)C1CCN(C(=O)CSC2=NCCS2)CC1,-20%,-16%,7%,-11,8%
O=C1C=C(OCCCl)CC(c2cccc(Cl)c2)O1 (configuration not stated),-25%,6%,2%,-30,6%
Cc1ccccc1C1NC(c2ccccc2C)C([N+](=O)[O-])C(C)(C)C1[N+](=O)[O-] (configuration not stated),-17%,-3%,-9%,-12,-10%
Cc1nc(N2CCOCC2)c2c(C)c(C(=O)Nc3ccc(F)cc3F)sc2n1,?,-28%,-3%,-68*,-14%
c1ccc(N2CCCCC2)c(Nc2nc3ccccc3n3cnnc23)c1,21µM*,?,13%,58,1%
CCOC(=O)C1CCN(Cc2ccc(O)c3ncccc23)CC1,3.7µM*,4.6µM*,?,13,-30%
N#CC(c1nc2ccccc2nc1N1CCOCC1)S(=O)(=O)c1ccccc1 (configuration not stated),29µM*,-7%,-6%,.,1%
O=C(Nc1ccccc1)c1ccc(Cn2cc(C(F)(F)F)ccc2=O)cc1,-2%,-10%,?,5,-1%
COc1ccccc1NC(=O)c1c(NCc2ccc(C)o2)sc2c1CCCCC2,6.5µM*,5.8µM*,.,.,.
Cc1nnc(N2CCC(C(=O)NC3CCCCC3)CC2)c2nn(-c3ccccc3)c(C)c12,3%,-7%,.,.,.
N#CC1=C(N)N(c2ccc(Br)cc2)C2=C(C(=O)CCC2)C1c1cccnc1 (configuration not stated),20%,-28%,13µM*,-25,?
NNC(=O)c1cc2cc3ccccc3nc2s1,?,5.2µM*,?,-3,?
COCc1cc(C)nc2sc(C(=O)Nc3ccccc3Br)c(N)c12,-8%,6%,6%,29,13%
COc1ccc(NC(=O)CSc2nc(-c3cccs3)cc(C(F)(F)F)n2)c(OC)c1,21µM*,16µM*,.,.,.
COc1ccc2c(c1)c1nnc(SC)nc1n2C,-19%,-12%,23%,18,-1%
CCc1ccccc1OC[C@@H](O)CN[C@H]1CCCc2ccccc21,6µM*,16µM*,?,?,?
CCOC(=O)C1=C(C)OC(N)=C(C#N)C1c1cc2c(cc1[N+](=O)[O-])OCO2 (configuration not stated),10%,5%,-16%,-7,-11%
CC(C)=N/N=C(\c1cccc([N+](=O)[O-])c1)C12CN3CN(CN(C3)C1)C2,0%,2%,4%,12,-1%
CN1CCC(OC(c2ccccc2)c2ccc(Cl)cc2)C1 (configuration not stated),21µM*,?,-30%,.,-16%
Cc1[nH][nH]c(=O)c1C(c1c(C)[nH][nH]c1=O)c1cn(C)c2ccccc12,?,-17%,0%,.,-1%
SMILES,DT40 TDP1 no CPT,TDP1 cell CPT,HT1080-NT tox,IL1B secr inh,HT1080 IDH1KD tx
COc1ccc(S(=O)(=O)NC2(C(F)(F)F)NC(=O)N(CCc3ccccc3)C2=O)cc1 (configuration not stated),0%,-22%,6%,18,16%
O=Cc1cn(CC(=O)Nc2ccc(F)cc2)c2ccccc12,9.2µM*,?,-9%,32,-6%
C[C@@H](NC(=O)c1ncn2c1c(=O)[nH]c1cccnc12)c1ccccc1,-14%,-2%,-8%,46,-9%
COc1ccc(/C=C/C(=O)ONC2=NCCCCC2)cc1OC,?,23µM*,-22%,-6,?
Oc1ccc(N=Nc2ccccc2-c2nn[nH]n2)c(O)c1,-19%,-11%,-11%,11,-8%
CCCCn1c(-c2ccccc2)cnc1SCC(=O)NCCc1ccc(OC)c(OC)c1,26µM*,23µM*,-19%,-77*,-27%
Cc1ccc(NC(=O)c2ccc(Cl)c(N3C(=O)CCC3=O)c2)cc1,3%,2%,5%,0,5%
O=C(CSc1nnnn1C1CCCC1)c1ccc2c(c1)OCCO2,?,21µM*,1%,?,-1%[9.24 µM]
CCOc1cc(N2CCOCC2)c(OCC)cc1NC(=O)c1c(-c2ccccc2Cl)noc1C,7.3µM*,10µM*,-28%,-3,-5%
Oc1cc2c(cc1CN1CCN(c3cccc(C(F)(F)F)c3)CC1)CCC2,-10%,-26%,1%,8,-3%
Cc1ccc(Cc2c(C)nn(-c3nc(C)c(C(=O)N4CCCCC4C)s3)c2C)cc1 (configuration not stated),15µM*,?,.,.,.
COc1ccccc1N1CCN(CC(O)COc2ccc(C)cc2C(C)(C)C)CC1 (configuration not stated),18µM*,?,.,.,.
Cn1cnc(S(=O)(=O)N2CCN(c3ccc(F)cc3)CC2)c1,-5%,0%,-3%,18,-3%
CC(C)c1nc2sc3c(SCCN(C)C)ncnc3c2c2c1CCC2,?,-21%,19%,19,12%
CC(=O)Nc1ccc(-c2cc(N)n(-c3ccccc3)n2)cc1,-23%,-20%,6%,-5,-5%
Cc1ccc(-c2nnc(CCC(=O)NCC3C4CC5CC(C4)CC3C5)o2)s1 (configuration not stated),?,-2%,0%,-2,3%
O=[N+]([O-])c1c(Nc2ccc(O)cc2)cc(Cl)c2nonc12,1.3µM*,1.3µM*,9.2µM*,-101*,5.8µM*
CN(C)c1nc(OCCNC(=O)Nc2ccccc2)nc(N2CCOCC2)n1,-78%,23µM*,-6%,-10,-5%
